Test [1] addresses Sphingosine kinase 1 (Homo sapiens) (UniProt Q9NYA1). As to conditions: at 1 µM.
Test [2] addresses T1, Sphingosine kinase 2 (Homo sapiens) (UniProt Q9NRA0).
T1 sequence (whole entry): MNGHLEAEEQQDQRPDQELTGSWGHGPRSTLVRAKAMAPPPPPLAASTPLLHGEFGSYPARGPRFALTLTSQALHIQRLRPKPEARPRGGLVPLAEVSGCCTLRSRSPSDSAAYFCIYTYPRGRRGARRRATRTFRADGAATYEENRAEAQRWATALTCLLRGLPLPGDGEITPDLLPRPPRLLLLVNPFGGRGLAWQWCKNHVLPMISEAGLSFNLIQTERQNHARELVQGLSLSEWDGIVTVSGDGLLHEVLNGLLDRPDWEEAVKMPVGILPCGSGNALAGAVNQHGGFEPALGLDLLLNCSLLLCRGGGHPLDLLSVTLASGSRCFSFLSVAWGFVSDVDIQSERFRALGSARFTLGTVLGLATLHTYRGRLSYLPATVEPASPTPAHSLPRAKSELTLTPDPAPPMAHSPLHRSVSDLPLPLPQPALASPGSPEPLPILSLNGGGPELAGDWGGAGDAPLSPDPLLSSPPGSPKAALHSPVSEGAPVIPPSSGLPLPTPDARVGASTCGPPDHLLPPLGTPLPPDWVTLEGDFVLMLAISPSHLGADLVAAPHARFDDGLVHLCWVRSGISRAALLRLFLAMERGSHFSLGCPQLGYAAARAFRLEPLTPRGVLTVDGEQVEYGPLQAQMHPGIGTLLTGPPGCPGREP
The conditions noted are these: at 0.1 µM.

Test [3] addresses T1, Sphingosine kinase 2 (Homo sapiens). The conditions noted are these: at 1 µM.
The target of test [4] is Casein kinase II subunit alpha (Homo sapiens) (UniProt P68400). The conditions noted are these: at 0.1 µM.
Casein kinase II subunit alpha (Homo sapiens), sequence (P68400 whole entry, looked up): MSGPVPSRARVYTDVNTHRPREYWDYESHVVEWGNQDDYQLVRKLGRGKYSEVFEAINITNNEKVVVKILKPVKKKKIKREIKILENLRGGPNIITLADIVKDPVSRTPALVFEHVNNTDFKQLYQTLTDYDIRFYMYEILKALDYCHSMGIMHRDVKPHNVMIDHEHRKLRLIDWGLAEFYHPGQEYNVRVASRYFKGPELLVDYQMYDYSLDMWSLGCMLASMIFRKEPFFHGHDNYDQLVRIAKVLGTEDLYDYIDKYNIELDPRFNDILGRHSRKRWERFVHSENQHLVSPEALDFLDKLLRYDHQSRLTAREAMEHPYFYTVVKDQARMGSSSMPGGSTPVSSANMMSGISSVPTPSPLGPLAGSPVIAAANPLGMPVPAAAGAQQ
The target is the same in test [5]. The conditions noted are these: at 1 µM.
Test [6] concerns the target T2, Inhibitor of nuclear factor kappa-B kinase subunit alpha (Homo sapiens) (UniProt O15111).
T2 sequence (whole entry): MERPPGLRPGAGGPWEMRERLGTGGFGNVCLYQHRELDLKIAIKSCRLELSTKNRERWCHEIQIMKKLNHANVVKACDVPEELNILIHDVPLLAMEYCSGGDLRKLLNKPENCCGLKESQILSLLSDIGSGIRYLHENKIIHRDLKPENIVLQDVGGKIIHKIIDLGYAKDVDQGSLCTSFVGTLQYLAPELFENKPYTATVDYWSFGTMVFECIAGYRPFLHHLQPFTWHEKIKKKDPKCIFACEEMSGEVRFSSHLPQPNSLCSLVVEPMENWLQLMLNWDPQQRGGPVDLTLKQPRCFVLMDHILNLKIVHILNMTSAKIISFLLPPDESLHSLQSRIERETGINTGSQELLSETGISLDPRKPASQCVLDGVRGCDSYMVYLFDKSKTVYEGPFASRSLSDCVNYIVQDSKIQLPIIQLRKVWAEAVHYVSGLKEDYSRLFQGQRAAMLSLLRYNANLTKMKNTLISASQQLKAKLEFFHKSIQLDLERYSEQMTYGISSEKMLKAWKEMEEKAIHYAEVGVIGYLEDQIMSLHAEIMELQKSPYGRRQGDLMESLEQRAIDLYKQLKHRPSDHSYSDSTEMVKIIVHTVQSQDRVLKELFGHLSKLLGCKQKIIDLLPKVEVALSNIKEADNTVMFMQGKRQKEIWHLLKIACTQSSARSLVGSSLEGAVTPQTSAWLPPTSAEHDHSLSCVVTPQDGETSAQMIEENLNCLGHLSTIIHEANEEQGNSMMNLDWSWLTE
The conditions noted are these: at 0.1 µM.

Test [7] deals with T2, Inhibitor of nuclear factor kappa-B kinase subunit alpha (Homo sapiens). The conditions noted are these: at 1 µM.
For test [8], the target named is T3, Inhibitor of nuclear factor kappa-B kinase subunit beta (Homo sapiens) (UniProt O14920).
T3 sequence (whole entry): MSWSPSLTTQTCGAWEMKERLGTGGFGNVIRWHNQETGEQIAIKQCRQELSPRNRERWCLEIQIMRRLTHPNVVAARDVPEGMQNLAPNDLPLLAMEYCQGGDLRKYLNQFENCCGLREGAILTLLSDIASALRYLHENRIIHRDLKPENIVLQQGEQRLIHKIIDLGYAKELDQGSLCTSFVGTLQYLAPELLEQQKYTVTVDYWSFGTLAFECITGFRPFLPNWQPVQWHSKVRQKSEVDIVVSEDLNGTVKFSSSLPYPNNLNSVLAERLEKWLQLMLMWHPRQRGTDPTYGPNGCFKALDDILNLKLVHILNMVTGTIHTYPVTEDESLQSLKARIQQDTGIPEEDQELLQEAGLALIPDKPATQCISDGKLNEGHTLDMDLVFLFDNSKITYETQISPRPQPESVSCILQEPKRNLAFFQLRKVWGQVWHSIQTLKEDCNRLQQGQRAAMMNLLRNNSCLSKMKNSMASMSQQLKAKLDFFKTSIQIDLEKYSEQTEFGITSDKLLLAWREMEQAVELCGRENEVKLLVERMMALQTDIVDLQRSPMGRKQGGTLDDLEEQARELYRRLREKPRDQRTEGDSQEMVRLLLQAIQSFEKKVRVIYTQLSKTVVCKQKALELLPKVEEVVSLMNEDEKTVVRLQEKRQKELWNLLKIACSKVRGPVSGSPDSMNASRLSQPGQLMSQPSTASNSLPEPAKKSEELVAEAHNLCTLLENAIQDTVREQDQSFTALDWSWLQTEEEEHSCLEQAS
The conditions noted are these: at 0.1 µM.

For test [9], the target named is T3, Inhibitor of nuclear factor kappa-B kinase subunit beta (Homo sapiens). As to conditions: at 1 µM.
In test [10] the target is T4, Inhibitor of nuclear factor kappa-B kinase subunit epsilon (Homo sapiens) (UniProt Q14164).
T4 sequence (whole entry): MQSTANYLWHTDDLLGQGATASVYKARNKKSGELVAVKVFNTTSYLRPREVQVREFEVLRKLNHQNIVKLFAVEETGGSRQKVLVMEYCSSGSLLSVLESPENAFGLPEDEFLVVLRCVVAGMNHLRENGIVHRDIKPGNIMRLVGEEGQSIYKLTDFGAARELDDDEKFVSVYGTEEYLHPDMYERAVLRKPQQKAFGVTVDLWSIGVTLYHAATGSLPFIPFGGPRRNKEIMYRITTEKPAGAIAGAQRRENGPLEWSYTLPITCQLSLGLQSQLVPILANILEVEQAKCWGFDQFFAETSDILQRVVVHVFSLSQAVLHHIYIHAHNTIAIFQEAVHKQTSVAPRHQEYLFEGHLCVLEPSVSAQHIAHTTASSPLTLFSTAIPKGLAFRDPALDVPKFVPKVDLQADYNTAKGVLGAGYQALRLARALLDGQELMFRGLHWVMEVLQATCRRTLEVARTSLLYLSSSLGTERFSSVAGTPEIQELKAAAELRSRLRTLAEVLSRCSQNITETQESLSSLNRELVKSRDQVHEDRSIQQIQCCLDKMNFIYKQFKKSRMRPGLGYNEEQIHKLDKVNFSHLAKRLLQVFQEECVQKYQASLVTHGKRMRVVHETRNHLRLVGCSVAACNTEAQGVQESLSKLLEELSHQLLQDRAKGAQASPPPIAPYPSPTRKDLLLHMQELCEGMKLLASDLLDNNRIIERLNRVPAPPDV
The conditions noted are these: at 0.1 µM.

The target of test [11] is T4, Inhibitor of nuclear factor kappa-B kinase subunit epsilon (Homo sapiens). As to conditions: at 1 µM.
Test [12] concerns the target T5, Serine/threonine-protein kinase Nek1 (Homo sapiens) (UniProt Q96PY6).
T5 sequence (whole entry): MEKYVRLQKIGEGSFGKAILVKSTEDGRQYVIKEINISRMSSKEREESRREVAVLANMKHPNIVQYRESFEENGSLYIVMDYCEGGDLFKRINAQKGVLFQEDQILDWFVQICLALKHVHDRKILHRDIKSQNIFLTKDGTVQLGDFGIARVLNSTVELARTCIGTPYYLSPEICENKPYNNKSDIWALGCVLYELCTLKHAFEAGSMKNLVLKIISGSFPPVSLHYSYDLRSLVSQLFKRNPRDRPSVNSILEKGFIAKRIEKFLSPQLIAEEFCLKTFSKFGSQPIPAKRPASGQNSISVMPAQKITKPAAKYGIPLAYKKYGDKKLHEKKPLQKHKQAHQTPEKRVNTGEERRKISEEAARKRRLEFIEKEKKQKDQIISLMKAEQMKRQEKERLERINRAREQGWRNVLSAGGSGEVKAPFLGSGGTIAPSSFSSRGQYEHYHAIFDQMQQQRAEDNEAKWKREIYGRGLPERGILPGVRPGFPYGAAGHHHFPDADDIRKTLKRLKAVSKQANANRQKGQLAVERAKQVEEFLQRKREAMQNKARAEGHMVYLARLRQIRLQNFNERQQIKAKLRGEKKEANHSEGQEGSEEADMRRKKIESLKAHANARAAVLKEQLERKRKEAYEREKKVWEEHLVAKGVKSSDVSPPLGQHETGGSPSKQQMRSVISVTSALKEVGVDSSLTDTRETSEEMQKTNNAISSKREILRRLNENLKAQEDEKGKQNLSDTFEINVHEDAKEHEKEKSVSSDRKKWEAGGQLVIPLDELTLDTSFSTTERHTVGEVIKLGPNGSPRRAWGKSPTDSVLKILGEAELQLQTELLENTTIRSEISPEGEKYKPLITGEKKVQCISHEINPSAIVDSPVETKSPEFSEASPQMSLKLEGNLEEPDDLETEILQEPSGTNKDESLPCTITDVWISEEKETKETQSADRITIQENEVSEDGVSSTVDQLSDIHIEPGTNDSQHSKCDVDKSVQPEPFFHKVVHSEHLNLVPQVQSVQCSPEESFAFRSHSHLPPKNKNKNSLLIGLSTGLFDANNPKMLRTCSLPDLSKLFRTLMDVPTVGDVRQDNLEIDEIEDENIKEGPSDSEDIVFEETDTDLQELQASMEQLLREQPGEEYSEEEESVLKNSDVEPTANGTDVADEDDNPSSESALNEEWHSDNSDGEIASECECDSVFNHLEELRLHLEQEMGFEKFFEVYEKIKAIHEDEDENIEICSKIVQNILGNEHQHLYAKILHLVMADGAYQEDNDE
The conditions noted are these: at 0.1 µM.

The target in test [13] is T5, Serine/threonine-protein kinase Nek1 (Homo sapiens). The conditions noted are these: at 1 µM.
Test [14] deals with T6, Serine/threonine-protein kinase Nek2 (Homo sapiens) (UniProt P51955).
T6 sequence (whole entry): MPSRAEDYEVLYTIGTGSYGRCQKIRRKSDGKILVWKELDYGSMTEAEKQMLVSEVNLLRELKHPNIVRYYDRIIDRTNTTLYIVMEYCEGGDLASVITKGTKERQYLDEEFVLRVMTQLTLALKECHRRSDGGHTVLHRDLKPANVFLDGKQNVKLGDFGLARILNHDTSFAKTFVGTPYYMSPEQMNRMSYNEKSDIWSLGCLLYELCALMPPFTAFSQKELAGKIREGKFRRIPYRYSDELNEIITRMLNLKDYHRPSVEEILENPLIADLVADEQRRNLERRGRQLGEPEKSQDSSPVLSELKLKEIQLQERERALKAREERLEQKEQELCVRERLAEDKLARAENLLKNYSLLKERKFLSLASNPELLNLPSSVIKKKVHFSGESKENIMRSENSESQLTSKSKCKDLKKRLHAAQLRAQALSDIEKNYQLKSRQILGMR
As to conditions: at 0.1 µM.

Test [15] has as its target T6, Serine/threonine-protein kinase Nek2 (Homo sapiens). The conditions noted are these: at 1 µM.
Test [16] concerns the target Serine/threonine-protein kinase Nek6 (Homo sapiens) (UniProt Q9HC98). The conditions noted are these: at 0.1 µM.
For test [17] the target is unchanged. The conditions noted are these: at 1 µM.
Test [18] addresses Serine/threonine-protein kinase Nek7 (Homo sapiens) (UniProt Q8TDX7). The conditions noted are these: at 0.1 µM.
Test [19] has the same target. As to conditions: at 1 µM.
The target of test [20] is T7, Serine/threonine-protein kinase Nek9 (Homo sapiens) (UniProt Q8TD19).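 Note: reported value is the mean percent inhibition of NEK9.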
T7 sequence (whole entry): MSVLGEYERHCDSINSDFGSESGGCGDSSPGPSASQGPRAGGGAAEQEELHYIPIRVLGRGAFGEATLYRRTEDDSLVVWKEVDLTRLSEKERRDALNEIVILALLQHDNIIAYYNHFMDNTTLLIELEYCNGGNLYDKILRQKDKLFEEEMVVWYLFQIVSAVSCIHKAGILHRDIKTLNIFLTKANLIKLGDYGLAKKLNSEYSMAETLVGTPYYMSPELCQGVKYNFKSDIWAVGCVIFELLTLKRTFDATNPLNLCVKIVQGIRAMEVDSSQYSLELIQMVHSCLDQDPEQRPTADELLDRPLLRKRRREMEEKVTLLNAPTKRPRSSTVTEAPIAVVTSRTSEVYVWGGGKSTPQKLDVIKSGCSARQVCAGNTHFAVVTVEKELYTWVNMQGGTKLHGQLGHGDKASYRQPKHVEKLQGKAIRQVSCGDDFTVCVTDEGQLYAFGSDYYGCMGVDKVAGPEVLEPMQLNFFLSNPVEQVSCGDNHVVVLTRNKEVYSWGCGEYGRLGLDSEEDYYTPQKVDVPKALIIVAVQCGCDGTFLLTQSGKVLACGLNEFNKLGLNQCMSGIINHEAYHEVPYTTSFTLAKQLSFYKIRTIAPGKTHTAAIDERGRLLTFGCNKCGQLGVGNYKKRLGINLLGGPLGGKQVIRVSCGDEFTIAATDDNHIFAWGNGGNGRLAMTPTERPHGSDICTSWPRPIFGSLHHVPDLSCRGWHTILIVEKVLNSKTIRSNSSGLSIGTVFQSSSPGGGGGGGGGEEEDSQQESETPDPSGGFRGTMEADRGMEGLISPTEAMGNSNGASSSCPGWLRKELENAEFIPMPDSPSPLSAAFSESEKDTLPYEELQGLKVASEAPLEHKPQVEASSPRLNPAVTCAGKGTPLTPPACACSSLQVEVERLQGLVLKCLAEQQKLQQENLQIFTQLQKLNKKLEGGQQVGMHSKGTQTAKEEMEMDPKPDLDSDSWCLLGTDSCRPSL
The conditions noted are these: at 0.1 µM.

Serine/threonine-protein kinase Nek7 (Homo sapiens), sequence (Q8TDX7 whole entry, looked up): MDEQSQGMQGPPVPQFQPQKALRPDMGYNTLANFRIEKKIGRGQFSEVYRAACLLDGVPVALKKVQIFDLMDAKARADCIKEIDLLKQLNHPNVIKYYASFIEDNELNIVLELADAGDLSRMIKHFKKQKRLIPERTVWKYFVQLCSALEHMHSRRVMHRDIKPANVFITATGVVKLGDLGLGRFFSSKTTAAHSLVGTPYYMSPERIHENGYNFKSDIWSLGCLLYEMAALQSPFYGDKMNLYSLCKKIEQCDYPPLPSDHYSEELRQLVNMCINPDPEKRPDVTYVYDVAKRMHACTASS
Serine/threonine-protein kinase Nek6 (Homo sapiens), sequence (Q9HC98 whole entry): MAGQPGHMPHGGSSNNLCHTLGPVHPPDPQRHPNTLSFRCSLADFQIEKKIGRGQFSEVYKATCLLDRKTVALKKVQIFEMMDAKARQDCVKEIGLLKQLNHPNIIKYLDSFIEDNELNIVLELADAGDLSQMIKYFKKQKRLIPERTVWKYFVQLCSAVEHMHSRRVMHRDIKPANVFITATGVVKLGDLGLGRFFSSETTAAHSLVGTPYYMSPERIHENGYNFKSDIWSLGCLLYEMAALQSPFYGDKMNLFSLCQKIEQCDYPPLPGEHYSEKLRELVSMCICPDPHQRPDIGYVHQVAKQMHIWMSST
Sphingosine kinase 1 (Homo sapiens), sequence (Q9NYA1 whole entry): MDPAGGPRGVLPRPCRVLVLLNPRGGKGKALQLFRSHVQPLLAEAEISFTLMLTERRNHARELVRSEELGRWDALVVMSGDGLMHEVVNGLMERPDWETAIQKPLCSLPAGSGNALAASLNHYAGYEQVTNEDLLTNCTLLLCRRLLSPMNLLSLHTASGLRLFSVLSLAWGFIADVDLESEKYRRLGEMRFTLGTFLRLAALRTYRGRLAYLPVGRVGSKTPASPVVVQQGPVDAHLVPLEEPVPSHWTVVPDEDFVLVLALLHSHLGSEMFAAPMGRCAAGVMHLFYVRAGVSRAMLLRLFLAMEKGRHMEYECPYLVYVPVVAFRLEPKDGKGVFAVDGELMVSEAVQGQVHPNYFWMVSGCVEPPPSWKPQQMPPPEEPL

The term inhibition denotes the drop in the measured response relative to a control, in per cent. With `CCNC(=O)O[C@H]1CN[C@H](C#Cc2cc3ncnc(Nc4ccc(OCc5cccc(F)c5)c(Cl)c4)c3s2)C1`, the inhibition is -0.72% in [1]; 0.52% in test [2]; -3.06% in test [3]; 0.94% in [4]; -1.06% in test [5]; 2.78% in [6]. Further, the inhibition in test [7] was -6.68%; in test [8], 3.34%; in [9], 1.97%; in [10], 2.87%; in test [11], 2.76%; in [12] it was 1.8%. The inhibition came out at 2.36% in [13]; 3.33% in test [14]; 6.2% in [15]; 3.89% in test [16]; 0.56% in test [17]; 3.85% in test [18]. In addition, the inhibition in [19] was 3.51%; in test [20] it was 12%.

The values above are taken from ChEMBL document CHEMBL1961873, “Compounds: GSK PKIS; Assays: Nanosyn kinase panel” (2012).
